# Laboratory results as given in the supplement of paper PMC12636033.
# ± gives the standard deviation of the averaged measurements. In all, about 33,000 sequences were measured (“E-score (rank enrichment, -0.5 to 0.5)”: median about -0.0075, highest 2% from about 0.23 on). The sample holds the highest values, similar sequences and a random draw of the others, so the mix is not that of the screen.
# Test system: WT Max(13-93) synthetic (M65Nle)
# Assay: PBM 8-mer E-score (E-score (rank enrichment, -0.5 to 0.5)); higher = stronger preferential binding
# Protocol: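 Protein binding microarray (universal PBM chip covering all 10-mers in fixed probe flanks) with chemically synthesized human Max(13-93) bHLH-LZ analogs (not full-length Max) bearing noncanonical residues (hArg, Tha, Aib, Nle at 65) and aromatic Cys staples. Read-out per 8-mer (and its reverse complement): E-score (rank-based enrichment, -0.5 to 0.5) and Z-score of median probe intensity.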
row,Sequence,PBM 8-mer E-score
1,CCTACAAC,0.126 ± 0.041
2,GAAGTAAC,0.0916 ± 0.087
3,AGATGTGG,0.0747 ± 0.083
4,CCGTGGGC,-0.129 ± 0.18
5,GGAAGCAC,0.0303 ± 0.0034
6,TCACGTGA,0.444 ± 0.018
7,CGGCAACA,-0.15 ± 0.01
8,GAAAACAC,0.0469 ± 0.11
9,CGTGTGCA,0.3 ± 0.047
10,TTGATAAA,0.25 ± 0.021
11,ACACGCGT,0.325 ± 0.013
12,CCGACGTA,-0.103 ± 0.022
13,CATTTTCA,0.063 ± 0.11
14,ATATTAGG,0.244 ± 0.036
15,GCTTAGGA,-0.105 ± 0.036
16,GTGCATCA,0.0702 ± 0.089
17,ATAACAAC,0.265 ± 0.079
18,ATTTTCGG,0.129 ± 0.056
19,CCCGCCCC,0.285 ± 0.14
20,CTATATTA,0.221 ± 0.015
21,ATTTTATG,0.19 ± 0.12
22,GACATGCC,0.167 ± 0.019
23,GTATGTCA,0.246 ± 0.028
24,CCCATTAA,0.0514 ± 0.069
25,GGTCGGAA,-0.0727 ± 0.14

row,Sequence,PBM 8-mer E-score
1,ATATTTTA,0.271 ± 0.033
2,AGTGGCAC,0.0667 ± 0.064
3,CACGGTGC,0.0526 ± 0.033
4,AGTACACA,0.163 ± 0.09
5,AAAGGTGA,0.0498 ± 0.1
6,GACCCCTA,-0.156 ± 0.13
7,ATATTACA,0.197 ± 0.017
8,CAACAAGA,0.0122 ± 0.26
9,GGAAGGAA,0.0471 ± 0.045
10,ACACGTGG,0.4934 ± 0.00068
11,GATGGTTA,0.0493 ± 0.12
12,CACGAGGA,0.217 ± 0.02
13,AAAGGATG,0.0585 ± 0.087
14,ATGCATGG,0.156 ± 0.079
15,ATCTGATC,-0.138 ± 0.17
16,CTCCAAAG,-0.102 ± 0.047
17,AATCACGT,0.399 ± 0.04
18,GCCGATAA,0.032 ± 0.051
19,ATCATCAC,0.0578 ± 0.072
20,AGATTTAC,0.119 ± 0.041
21,AGACAACC,0.0303 ± 0.033
22,AACGTAGT,-0.0406 ± 0.12
23,ATGACAAG,0.119 ± 0.12
24,CCATATGC,0.112 ± 0.14
25,AATGCTAG,-0.0447 ± 0.064

row,Sequence,PBM 8-mer E-score
1,CACGTGGC,0.4858 ± 0.0018
2,AACCCGCC,-0.0368 ± 0.068
3,ACGTGTTG,0.378 ± 0.067
4,AAGCATAC,0.105 ± 0.023
5,GTATAAGA,0.176 ± 0.037
6,CTTTGTTA,0.195 ± 0.042
7,ATCTTCAG,0.0326 ± 0.1
8,CATATGCG,0.252 ± 0.015
9,CAAACACC,0.118 ± 0.15
10,AAAGCATT,0.14 ± 0.0086
11,ATCGTGTA,0.0318 ± 0.041
12,TATAACAA,0.24 ± 0.026
13,ACAAGCCA,-0.0302 ± 0.081
14,CAGACACG,-0.0764 ± 0.14
15,GATCTCGA,-0.159 ± 0.022
16,GTCGACAA,0.0204 ± 0.0078
17,GTTAACAA,0.138 ± 0.024
18,ACCGGAGT,-0.185 ± 0.077
19,ACATGGTA,0.277 ± 0.008
20,CAACTATA,0.119 ± 0.098
21,ACTTGCTA,0.0291 ± 0.18
22,ATCGCTCC,-0.0658 ± 0.15
23,AGATCTAG,-0.118 ± 0.06
24,CATAACTA,0.167 ± 0.0044
25,CTCGATAA,-0.0814 ± 0.087

row,Sequence,PBM 8-mer E-score
1,ATGTCATA,0.1682 ± 0.0013
2,ACATCCGA,-0.16 ± 0.072
3,AAATATGT,0.124 ± 0.078
4,AATTGGCA,0.139 ± 0.04
5,CGAATCTA,-0.0418 ± 0.067
6,CAGGCGAC,-0.124 ± 0.082
7,ATAGCAGG,-0.0492 ± 0.15
8,CTATAAAC,-0.0175 ± 0.061
9,TAATTATA,0.264 ± 0.11
10,TAGTAGGA,-0.0355 ± 0.069
11,CATTATCA,0.242 ± 0.09
12,AAGTTAAG,-0.0928 ± 0.093
13,CCATCACC,0.144 ± 0.01
14,CAGGGTCA,-0.0768 ± 0.019
15,GCACGACA,-0.0608 ± 0.098
16,CTTGATTA,0.12 ± 0.025
17,AAATTAAA,0.198 ± 0.044
18,GACCCTGA,-0.121 ± 0.035
19,TCTAACAA,-0.0242 ± 0.029
20,CGTATACA,0.105 ± 0.07
21,AAATATGA,0.261 ± 0.023
22,CCGACGGA,-0.238 ± 0.0081
23,AGCACATA,0.0511 ± 0.0046
24,ACAATACC,0.249 ± 0.069
25,GCATGATA,0.273 ± 0.01

row,Sequence,PBM 8-mer E-score
1,GCACGTTA,0.194 ± 0.078
2,ATCACGCA,0.0746 ± 0.08
3,CAACAACA,0.237 ± 0.027
4,TAAGAACA,0.243 ± 0.099
5,AGGCCTGG,-0.294 ± 0.061
6,ACCACATG,0.404 ± 0.012
7,ACAACGTC,-0.0474 ± 0.05
8,AGTGGTGC,-0.0756 ± 0.066
9,CAGTATTC,0.0983 ± 0.017
10,CACACGAG,0.105 ± 0.0042
11,AACACAGG,-0.0563 ± 0.091
12,ACTAGTAA,0.256 ± 0.1
13,CACTCCAA,-0.103 ± 0.025
14,AATCGCCG,-0.197 ± 0.032
15,CGGGTTGC,-0.0971 ± 0.064
16,GCCCTGAC,0.0594 ± 0.023
17,CCATTACA,0.165 ± 0.0069
18,GAAAACTC,-0.0313 ± 0.025
19,CTATTTAA,0.0374 ± 0.0014
20,AAACATGA,0.187 ± 0.041
21,AGCCGGAC,-0.207 ± 0.036
22,ATAATCAT,0.285 ± 0.0003
23,ATATATGG,0.244 ± 0.055
24,TAGCTGGA,-0.111 ± 0.035
25,CATACATC,0.135 ± 0.022

row,Sequence,PBM 8-mer E-score
1,CCGTGGCC,-0.112 ± 0.013
2,TCGTGCAA,0.131 ± 0.057
3,CCGTGGCG,-0.147 ± 0.07
4,GCGTGTAA,0.18 ± 0.091
5,CATAATAA,0.114 ± 0.18
6,GATAAAGC,0.179 ± 0.094
7,ACCAGAAA,0.0691 ± 0.0064
8,AAACAAAG,0.114 ± 0.032
9,ACCACGCC,0.0629 ± 0.16
10,CAAGAACA,0.0399 ± 0.038
11,CGTAAAAA,0.107 ± 0.012
12,ACTCTTAC,0.0838 ± 0.051
13,CCCACGCC,-0.00325 ± 0.11
14,ACTCGATC,-0.107 ± 0.06
15,CTTTCTAA,0.0817 ± 0.047
16,AACATGGC,0.118 ± 0.02
17,ACAAACAC,0.268 ± 0.053
18,AATAATGG,0.044 ± 0.046
19,ACAAAATG,0.3408 ± 0.0015
20,CCCTAAGC,-0.152 ± 0.068
21,CTACGGGA,0.0112 ± 0.028
22,ACAACGTA,0.024 ± 0.002
23,GTATTACA,0.245 ± 0.00083
24,CCGTGTCG,-0.151 ± 0.011
25,CGTTTTCA,0.106 ± 0.036

row,Sequence,PBM 8-mer E-score
1,AACGTGTG,0.178 ± 0.016
2,AACAAAAA,0.113 ± 0.021
3,ACCAATAT,0.175 ± 0.057
4,ATATGTAC,0.0738 ± 0.0056
5,CAACGCAG,-0.158 ± 0.021
6,AACCACAG,-0.196 ± 0.12
7,GCTGATGA,-0.087 ± 0.06
8,ACTACACG,0.139 ± 0.041
9,GGTGTAGA,0.0276 ± 0.032
10,CTTGCTCC,-0.0612 ± 0.0067
11,ATAGCTAA,-0.104 ± 0.047
12,AGGGGAAT,0.0772 ± 0.04
13,CCCCTCCG,0.044 ± 0.086
14,ATAAAAAT,0.209 ± 0.032
15,AACATGCT,0.242 ± 0.035
16,GCTCTGAC,-0.2596 ± 0.00028
17,ATGATAAG,0.17 ± 0.054
18,ATCATATG,0.233 ± 0.0053
19,ATGTGGAC,0.238 ± 0.018
20,AATCATGC,0.168 ± 0.0099
21,AATGCATT,0.345 ± 0.024
22,CACACGTA,0.0918 ± 0.056
